Data reported in PubChem BioAssay AID1986 (Sanford-Burnham Center for Chemical Genomics, 2009).
Where “and” joins values, the source holds several entries; their conditions need not be identical. Identical values can stand only once. Screen size: about 290,000 compounds; about 890 (0.31%) were called active. Rule as the data show it: active = inhibition mostly above about 52% (no sharp cut-off); inactive = mostly below about 76%. Only a selection was taken, and actives are over-represented in it overall.

Test: cell-free HIV fusion peptide-binding blockers – biochemical, uHTS, fluorescence dequenching, primary screen (AID 1986)
Details: 30 min, stronger effect = higher value
[1] = measured here: repeat confirmation average inhibition, at 18.6 µM

| Structure (SMILES) | inhibition (at 20 µM) | inhibition [1] [%] |
| --- | --- | --- |
| CCCCOc1ccc(-c2cc(C(F)(F)F)c(C#N)c(SCC(=O)O)n2)cc1 | 79.3% (active) | – |
| CN(C)c1ccc(N=Nc2nc3ccccc3n2C)cc1 | -6% (inactive) | – |
| O=C(NCCN1C(=O)S/C(=C\c2ccc(OC(F)F)cc2)C1=O)[C@@H]1CCCN1C(=O)c1cccs1 | 0.1% (inactive) | – |
| O=S(=O)(O)c1cc(O)c2c(O)c(N=Nc3cc(Cl)ccc3O)c(S(=O)(=O)O)cc2c1 | 55.7% (active) | – |
| Cc1ccc(CNc2ccc3c(c2)OCO3)cc1 | 112% (active) | – |
| COc1ccc(NC(=O)CSc2nncc3ccccc23)cc1 | -1.5% (inactive) | – |
| CCC(=O)Oc1ccc2c(C)cc(=O)oc2c1C(=O)c1ccccc1 | 1.8% (inactive) | – |
| CCC1=NN2C(=N)/C(=C\c3cccn3-c3ccc(C)cc3C)C(=O)N=C2S1 | 51% (active) | – |
| COc1ccc(CNc2cc(C)nc3ccc(OC)cc23)cc1 | -0.2% (inactive) | – |
| Cn1c(=O)c2cc(S(=O)(=O)NCCC(=O)NC3CCCCCC3)ccc2n(C)c1=O | -0.8% (inactive) | – |
| Cc1c(C(=O)Nc2cccnc2Cl)oc2ccccc12 | -1% (inactive) | – |
| COc1ccccc1C(=O)Nc1ccc(C2=NNC(=O)CC2C)cc1 (stereo not given) | 1.5% (inactive) | – |
| C=CCNCCCCOc1ccccc1-c1ccccc1 | -2% (inactive) | – |
| O=C(O)CC/C(=C\c1ccc(Cl)c([N+](=O)[O-])c1)c1nc2ccccc2s1 | 13.2% (inactive) | – |
| O=C(/C=C/c1ccco1)Nc1ccccn1 | 33.3% (inactive) | – |
| O=C1NC(=Nc2ccccc2Cl)S/C1=C\c1cccc([N+](=O)[O-])c1 | 75.6% (inactive) | 29.4 |
| O=C(O)CSc1cc(C(=O)c2ccccc2O)cn2c(=O)c3c(-c4ccccc4)csc3nc12 | 59.6% (active) | – |
| CCOC(=O)c1sc(=S)n(C)c1NC(=O)c1cccc(Br)c1 | -0.1% (inactive) | – |
| O=C(O)CCCCC1SCC2NC(=O)NC21 (stereo not given) | 0.9% (inactive) and -0.7% (inactive) | – |
| CCOc1ccc(N2C(=O)C3Sc4[nH]c(=O)sc4C(c4ccc(OC)c(OC)c4)C3C2=O)cc1 (stereo not given) | 15.2% (inactive) | – |
| Cc1ccc(N=C2NC(=O)/C(=C/c3cccn3C)S2)cc1C | 2.1% (inactive) | – |
| COc1ccc(N2CC(O)=C(c3n(C)c4ccccc4[n+]3C)C2=N)cc1 | 1.6% (inactive) | – |

| Structure (SMILES) | inhibition (at 20 µM) | inhibition [1] [%] |
| --- | --- | --- |
| COc1ccccc1C(=O)C1CCCN(C(=O)c2cc(CC(C)C)nc(C)n2)C1 (stereo not given) | -0.9% (inactive) | – |
| CC(C)c1onc(C(=O)NCCc2ccccc2)c1[N+](=O)[O-] | -0.8% (inactive) | – |
| Cc1ccc2c(CN3C(=O)NC(C)(c4ccc5c(c4)OCO5)C3=O)cc(=O)oc2c1 (stereo not given) | 3.8% (inactive) | – |
| CC1CCc2c(sc(NC(=O)C3c4ccccc4Oc4ccccc43)c2C(N)=O)C1 (stereo not given) | -1.5% (inactive) | – |
| CCN(CC)c1ccc(-c2nc3cnccc3n2C)cc1 | 0.4% (inactive) | – |
| N#Cc1cc(C(=O)c2ccccc2O)cn(-c2nccs2)c1=O | 52.8% (active) | 99.4 |
| O=C(Nc1nnc(-c2cccc(F)c2)s1)Nc1ccccc1F | 0.6% (inactive) | – |
| O=c1ccc(C(F)(F)F)cn1Cc1cc(=O)n2cc(Br)ccc2n1 | 1.6% (inactive) | – |
| CS(=O)(=O)C1=NN2C(=N)/C(=C\c3ccc(OC(=O)c4ccco4)cc3)C(=O)N=C2S1 | 47.6% (inactive) | – |
| O=C(Nc1cccc(Cl)c1)c1cc(N=Nc2ccc([N+](=O)[O-])cc2Cl)ccc1O | 52.8% (active) | – |
| O=C1C(c2cc(=O)c3ccccc3[nH]2)=C(O)c2ccccc21 | -2.1% (inactive) | – |
| CC(C)(C)c1cc(C(=O)C[n+]2ccc(C(=O)NCCCO)cc2)cc(C(C)(C)C)c1O | -4% (inactive) | – |
| CCS(=O)(=O)Nc1cccc(C2=NN(S(C)(=O)=O)C(c3cccs3)C2)c1 (stereo not given) | 0.5% (inactive) | – |
| Cc1cc(C)c[n+](-c2nc3ccccc3nc2[N-]S(=O)(=O)c2ccc(Br)s2)c1 | 26.7% (inactive) | – |
| COC(=O)Cn1c(C)c(/C=C/c2cc[n+](C)cc2)c2ccccc21 | 46.3% (inactive) | – |
| CN(C)c1ccc(N=Cc2nc(-c3ccccc3)oc2O)cc1 | 84.5% (active) | 132 |
| N=C1/C(=C/c2coc3ccccc3c2=O)C(=O)N=C2SC(c3ccco3)=NN12 | 114% (active) | – |
| CCOc1ccc(/C=C2/C(=O)N(c3ccc(OC)cc3)C(=S)N2CC(=O)OC)cc1OCC | 2.5% (inactive) | – |
| Cc1ccc(/C=C(\C#N)C(=O)Nc2ccccn2)o1 | 0.3% (inactive) | – |
| COc1cc(C2CC(=O)N(CC(=O)NCC3CCCO3)c3ccccc3S2)cc(OC)c1OC (stereo not given) | 0.6% (inactive) | – |
| O=C(O)c1ccc(Cl)cc1Nc1nc2cc(Cl)ccc2o1 | 67.6% (active) | – |
| CC(=C\c1ccccc1)/C=C1/SC(=S)N(CCC(=O)O)C1=O | 26.1% (inactive) | – |

| Structure (SMILES) | inhibition (at 20 µM) | inhibition [1] [%] |
| --- | --- | --- |
| O=C1c2cccc3c(N4CCCCC4)ccc(c23)C(=O)N1c1ccccc1O | 100% (active) | – |
| Cc1ccc(NC(=O)CN2C(=O)S/C(=C/c3ccc(-c4cc(C(=O)O)ccc4C)o3)C2=O)cc1C | 63.2% (inactive) | 35.6 |
| Cc1cc2nc3s/c(=C/c4ccc(-c5ccccc5C(=O)O)o4)c(=O)n3c2cc1C | 116% (active) | 108 |
| Cc1cc(C(=O)Nc2cccnc2)cs1 | 0.7% (inactive) | – |
| COc1ccc2c(/C=C/c3cc[n+](C)cc3)c[nH]c2c1 | 6.5% (inactive) | – |
| COc1cc(/C=C2\SC(=Nc3ccccc3)NC2=O)cc(Cl)c1O | 90% (active) | 60.8 |
| CN(C)S(=O)(=O)c1cccc(C(=O)OCC(=O)NCc2ccc3c(c2)OCO3)c1 | 0.4% (inactive) | – |
| COC(=O)Cn1c(=NC(=O)c2ccc(S(=O)(=O)N3CCc4ccccc4C3)cc2)sc2cc(OC)ccc21 | -1.3% (inactive) | – |
| c1ccc(-c2csc(-c3ccncc3)n2)cc1 | 0.1% (inactive) | – |
| Cc1nc(NC(=O)/C=C/c2ccccc2)sc1C(=O)N1CCCCC1 | -0.3% (inactive) | – |
| CCS(=O)(=O)C1=NN2C(=N)/C(=C\c3ccc(OS(=O)(=O)c4ccccc4)cc3)C(=O)N=C2S1 | 39.1% (inactive) | – |
| COc1ccc(/C=C2/N=C(c3cccs3)OC2=O)cc1OC(C)C | 106% (active) | 100 |
| COc1ccc(C(=O)/C(C#N)=N/Nc2ccc([N+](=O)[O-])cc2)cc1 | 5.5% (inactive) | – |
| N/C(=N\NC(=O)c1ccccc1Cl)c1cc2ccccc2oc1=O | 0.3% (inactive) | – |
| Nc1cc(=O)[nH]c(SCC(=O)N2N=C(c3ccc4ccccc4c3)CC2c2ccccc2)n1 (stereo not given) | -0.7% (inactive) | – |
| Cc1csc(N/N=C/c2ccc(O)c([N+](=O)[O-])c2)n1 | 0% (inactive) | – |
| O=[N+]([O-])c1ccc(N=Nc2c(O)[nH]c3ccc(F)cc23)cc1 | 6.3% (inactive) | – |
| Cc1ccc(/C=N/NC(=O)c2cc3c(ccc4ccccc43)o2)o1 | -1.7% (inactive) | – |
| COc1ccc(Cl)cc1Nc1nc(C)nc2c1nnn2Cc1ccccc1 | -1% (inactive) | – |
| O=C1/C(=C/c2ccc(N3CCOCC3)o2)SC(=Nc2ccccc2)N1CCc1c[nH]c2ccccc12 | 37.2% (inactive) | – |
| CCOC(=O)/C(C#N)=N/Nc1ccc(S(=O)(=O)N2CCc3ccccc32)cc1 | 5.4% (inactive) | – |
| CCOC(=O)/C(C#N)=C/c1ccc(-c2ccsc2C(=O)OC)o1 | 61.4% (active) | – |

| Structure (SMILES) | inhibition (at 20 µM) | inhibition [1] [%] |
| --- | --- | --- |
| O=C1NN(c2ccccc2)C(=O)/C1=C/c1ccc(-c2ccc(Cl)c(C(=O)O)c2)o1 | 34.7% (inactive) | – |
| O=C(O)COc1ccccc1C(Nc1ccccn1)c1cc(Cl)c2cccnc2c1O (stereo not given) | 56.9% (active) | – |
| O=C(NNC(=S)NC1CCCCC1)c1ccccc1O | 3.3% (inactive) | – |
| Cn1nc(-c2ccccc2)c(/C=N/O)c1Cl | -1.8% (inactive) | – |
| Cc1ccccc1N=Cc1cccc(O)c1O | 64.9% (active) | – |
| CN(C)C(=O)CSc1nnc(Cc2ccccc2)n1CC1CCCO1 (stereo not given) | -1.3% (inactive) | – |
| Oc1ccc(Br)cc1Cn1nnc2ccccc21 | -0.3% (inactive) | – |
| Cc1ccc(C)c(N2C(=N)S/C(=C\c3ccc(-c4ccccc4C(=O)O)o3)C2=O)c1 | 52.1% (inactive) | 18.9 |
| Cc1ccc(-c2c(C(=O)Nc3ccccc3C)c(C)[nH]c(=S)c2C#N)o1 | 33.1% (inactive) | – |
| CCOc1ccc(C(=O)NC(=S)Nc2ccccn2)cc1[N+](=O)[O-] | -0.9% (inactive) | – |
| COC(=O)c1c(NC(=O)C2COc3ccccc3O2)sc2c1CCN(Cc1ccccc1)C2 (stereo not given) | 3.6% (inactive) | – |
| COc1cccc(N2C(=O)C(c3ccccc3)=C(c3nc4ccccc4s3)C2NC(C)=O)c1 (stereo not given) | 0.6% (inactive) | – |
| O=C(CN1CCC(Cc2ccccc2)CC1)N1CCc2ccccc2C1 | 0.8% (inactive) | – |
| CC(=O)N1CC=C2C(C#N)=C(N)C(C#N)(C#N)[C@H](c3ccoc3)[C@H]2C1 | 29% (inactive) | – |
| O=C1N/C(=N/NC(=O)c2cccc3ccccc23)S/C1=C\c1ccccc1OCc1ccccc1 | 80.3% (active) | – |
| Cc1nnsc1-c1nc2ccccc2[nH]1 | -1.6% (inactive) | – |
| Nc1ccc2nc(SCc3ccc([N+](=O)[O-])cc3)sc2c1 | 1.8% (inactive) | – |
| CC(=O)CSc1ccc(-c2nc3cc(C)c(C)cc3[nH]2)cn1 | 0.7% (inactive) | – |
| O=C(O)/C=C/c1cccc(NC(=O)Nc2ccc([N+](=O)[O-])cc2)c1 | 1.6% (inactive) | – |
| O=S(=O)(O)c1cccc2c(N=Nc3ccc(O)c4ncccc34)cccc12 | 64.9% (active) | – |
| CCOC(=O)c1ccc(N2C(=O)c3n[nH]c(C)c3C2c2ccco2)cc1 (stereo not given) | -0.8% (inactive) | – |
